# From the supplement of paper PMC11732987, “Enantioselective OTUD7B fragment discovery through chemoproteomics screening and high-throughput optimisation” (Communications Chemistry, 2025)
# A number with no mark means an inactive call.
# Experiments:
# Experiment in all cases: log2 ratio of Biotin-Ahx-Ub-VS probe labelling (fragment/DMSO); higher = less target engagement (more negative = stronger competition), active = hit call of the paper (q ≤ 0.05, log2 ratio ≤ -1)
# Conditions in all cases: compound concentration: 200 uM; treatment time: 3 h
# USP19 = target: T1, USP19 (UniProt O94966)
# T1 sequence (whole entry): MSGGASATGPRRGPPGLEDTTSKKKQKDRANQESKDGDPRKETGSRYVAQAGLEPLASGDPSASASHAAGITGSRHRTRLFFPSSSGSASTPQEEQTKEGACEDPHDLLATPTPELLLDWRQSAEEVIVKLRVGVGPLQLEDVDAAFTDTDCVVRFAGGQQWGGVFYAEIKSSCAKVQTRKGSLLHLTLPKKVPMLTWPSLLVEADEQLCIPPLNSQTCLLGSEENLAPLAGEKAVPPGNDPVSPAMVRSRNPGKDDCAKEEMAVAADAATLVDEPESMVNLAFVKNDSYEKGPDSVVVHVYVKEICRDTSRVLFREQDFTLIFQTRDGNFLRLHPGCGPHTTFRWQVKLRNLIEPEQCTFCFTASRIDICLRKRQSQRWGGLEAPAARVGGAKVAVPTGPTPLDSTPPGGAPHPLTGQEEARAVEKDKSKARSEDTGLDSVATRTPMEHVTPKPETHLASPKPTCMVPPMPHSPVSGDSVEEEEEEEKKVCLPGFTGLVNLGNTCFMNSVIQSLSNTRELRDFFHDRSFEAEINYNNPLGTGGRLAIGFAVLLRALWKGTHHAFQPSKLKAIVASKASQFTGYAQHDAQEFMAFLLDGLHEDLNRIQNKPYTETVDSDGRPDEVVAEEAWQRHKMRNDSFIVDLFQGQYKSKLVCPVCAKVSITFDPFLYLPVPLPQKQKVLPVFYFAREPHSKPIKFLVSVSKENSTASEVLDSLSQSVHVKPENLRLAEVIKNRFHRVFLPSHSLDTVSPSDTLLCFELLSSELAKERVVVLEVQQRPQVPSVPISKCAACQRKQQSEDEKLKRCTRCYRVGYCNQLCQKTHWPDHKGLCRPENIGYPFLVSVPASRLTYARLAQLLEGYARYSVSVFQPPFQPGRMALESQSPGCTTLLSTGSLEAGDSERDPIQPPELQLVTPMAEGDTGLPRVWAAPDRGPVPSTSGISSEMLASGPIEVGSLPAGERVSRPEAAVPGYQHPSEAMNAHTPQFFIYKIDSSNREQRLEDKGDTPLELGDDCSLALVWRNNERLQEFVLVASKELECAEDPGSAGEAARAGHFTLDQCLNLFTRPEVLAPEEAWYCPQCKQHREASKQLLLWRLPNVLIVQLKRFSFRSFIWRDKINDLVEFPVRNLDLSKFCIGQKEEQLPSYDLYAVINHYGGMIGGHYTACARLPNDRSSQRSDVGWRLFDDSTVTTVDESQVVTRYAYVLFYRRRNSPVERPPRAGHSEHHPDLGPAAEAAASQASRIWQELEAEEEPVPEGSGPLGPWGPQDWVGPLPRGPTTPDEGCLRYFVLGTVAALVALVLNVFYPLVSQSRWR
# How it was run: (§1)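 The table lists average log2 ratios of fragment over vehicle, from an unpaired t-test on global-median-normalised Spectronaut label-free quantities. Proteins with ≥2 unique peptides were used. Samples were HEK293T lysate (495 µg) treated in triplicate with fragment at 200 µM or vehicle for 3 h, then with Biotin-Ahx-Ub-VS (0.5 µM final) for 1 h, with labelled DUBs NeutrAvidin-enriched and run by diaPASEF LC-MS/MS.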
# USP24 = USP24 (UniProt Q9UPU5)
# Sequence of USP24 (Q9UPU5 whole entry): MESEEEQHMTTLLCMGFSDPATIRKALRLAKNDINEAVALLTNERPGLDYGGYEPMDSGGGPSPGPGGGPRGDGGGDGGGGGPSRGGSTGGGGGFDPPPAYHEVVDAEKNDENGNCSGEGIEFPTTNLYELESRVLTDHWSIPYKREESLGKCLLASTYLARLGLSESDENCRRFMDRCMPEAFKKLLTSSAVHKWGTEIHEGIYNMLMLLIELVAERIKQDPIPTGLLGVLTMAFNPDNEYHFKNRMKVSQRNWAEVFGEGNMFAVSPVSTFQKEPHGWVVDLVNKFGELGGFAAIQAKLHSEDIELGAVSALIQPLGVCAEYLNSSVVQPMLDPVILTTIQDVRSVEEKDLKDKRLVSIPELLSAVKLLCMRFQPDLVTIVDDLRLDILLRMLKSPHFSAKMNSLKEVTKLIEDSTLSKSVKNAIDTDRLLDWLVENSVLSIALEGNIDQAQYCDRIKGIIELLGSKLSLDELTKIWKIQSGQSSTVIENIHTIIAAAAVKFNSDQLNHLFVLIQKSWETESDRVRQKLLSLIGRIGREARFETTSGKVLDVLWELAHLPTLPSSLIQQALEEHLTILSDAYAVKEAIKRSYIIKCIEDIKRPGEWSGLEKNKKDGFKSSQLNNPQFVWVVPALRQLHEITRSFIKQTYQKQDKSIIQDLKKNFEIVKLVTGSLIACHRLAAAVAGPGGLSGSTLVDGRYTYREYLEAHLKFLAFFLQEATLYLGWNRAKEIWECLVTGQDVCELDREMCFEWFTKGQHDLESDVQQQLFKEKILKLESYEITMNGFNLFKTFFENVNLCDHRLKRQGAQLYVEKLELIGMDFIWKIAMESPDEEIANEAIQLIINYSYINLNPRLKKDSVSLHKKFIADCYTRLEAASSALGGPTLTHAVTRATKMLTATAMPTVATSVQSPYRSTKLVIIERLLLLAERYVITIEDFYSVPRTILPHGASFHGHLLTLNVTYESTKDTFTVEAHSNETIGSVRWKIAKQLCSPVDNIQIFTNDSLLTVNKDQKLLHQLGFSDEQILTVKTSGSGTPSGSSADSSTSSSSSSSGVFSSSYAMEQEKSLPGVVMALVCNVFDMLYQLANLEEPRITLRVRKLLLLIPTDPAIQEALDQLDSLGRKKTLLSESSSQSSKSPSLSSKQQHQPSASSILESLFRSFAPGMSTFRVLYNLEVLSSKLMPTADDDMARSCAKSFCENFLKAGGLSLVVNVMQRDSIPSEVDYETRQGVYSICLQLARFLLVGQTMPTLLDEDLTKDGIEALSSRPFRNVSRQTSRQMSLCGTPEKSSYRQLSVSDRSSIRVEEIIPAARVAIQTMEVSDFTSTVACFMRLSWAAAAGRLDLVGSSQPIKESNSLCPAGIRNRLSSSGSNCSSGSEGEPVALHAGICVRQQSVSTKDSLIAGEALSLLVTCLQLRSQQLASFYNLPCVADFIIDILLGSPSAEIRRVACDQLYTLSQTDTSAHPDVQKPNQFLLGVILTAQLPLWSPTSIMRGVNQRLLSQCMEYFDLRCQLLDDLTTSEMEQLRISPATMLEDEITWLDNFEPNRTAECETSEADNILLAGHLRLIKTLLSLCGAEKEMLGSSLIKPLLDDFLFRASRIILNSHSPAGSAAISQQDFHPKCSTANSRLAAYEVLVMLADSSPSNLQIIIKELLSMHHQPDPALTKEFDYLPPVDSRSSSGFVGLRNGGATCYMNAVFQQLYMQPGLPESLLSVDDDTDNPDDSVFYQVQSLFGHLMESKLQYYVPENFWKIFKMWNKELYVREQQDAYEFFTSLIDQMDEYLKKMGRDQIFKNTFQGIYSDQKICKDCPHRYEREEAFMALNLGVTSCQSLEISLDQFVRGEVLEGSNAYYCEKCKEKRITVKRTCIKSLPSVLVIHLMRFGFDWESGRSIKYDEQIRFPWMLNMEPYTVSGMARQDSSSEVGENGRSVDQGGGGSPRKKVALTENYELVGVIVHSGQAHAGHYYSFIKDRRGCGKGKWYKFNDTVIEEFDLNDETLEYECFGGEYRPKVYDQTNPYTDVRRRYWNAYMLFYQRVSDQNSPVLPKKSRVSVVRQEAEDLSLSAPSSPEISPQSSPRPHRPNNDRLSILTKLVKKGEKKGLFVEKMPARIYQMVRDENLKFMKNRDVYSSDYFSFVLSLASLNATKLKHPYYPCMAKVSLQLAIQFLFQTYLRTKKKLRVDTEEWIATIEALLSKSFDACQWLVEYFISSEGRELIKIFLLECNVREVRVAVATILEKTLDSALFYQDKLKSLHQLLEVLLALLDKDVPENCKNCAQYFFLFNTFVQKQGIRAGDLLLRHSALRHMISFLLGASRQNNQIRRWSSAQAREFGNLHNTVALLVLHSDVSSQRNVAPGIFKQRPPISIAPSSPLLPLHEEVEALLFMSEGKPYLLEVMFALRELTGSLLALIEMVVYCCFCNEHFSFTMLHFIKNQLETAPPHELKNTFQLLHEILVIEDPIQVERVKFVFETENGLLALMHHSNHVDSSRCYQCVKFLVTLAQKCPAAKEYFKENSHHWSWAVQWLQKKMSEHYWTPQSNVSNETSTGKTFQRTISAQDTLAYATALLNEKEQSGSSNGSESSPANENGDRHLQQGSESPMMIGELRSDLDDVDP
# How it was run: as §1
# USP25 = target: T2, USP25 (UniProt Q9UHP3)
# T2 sequence (whole entry): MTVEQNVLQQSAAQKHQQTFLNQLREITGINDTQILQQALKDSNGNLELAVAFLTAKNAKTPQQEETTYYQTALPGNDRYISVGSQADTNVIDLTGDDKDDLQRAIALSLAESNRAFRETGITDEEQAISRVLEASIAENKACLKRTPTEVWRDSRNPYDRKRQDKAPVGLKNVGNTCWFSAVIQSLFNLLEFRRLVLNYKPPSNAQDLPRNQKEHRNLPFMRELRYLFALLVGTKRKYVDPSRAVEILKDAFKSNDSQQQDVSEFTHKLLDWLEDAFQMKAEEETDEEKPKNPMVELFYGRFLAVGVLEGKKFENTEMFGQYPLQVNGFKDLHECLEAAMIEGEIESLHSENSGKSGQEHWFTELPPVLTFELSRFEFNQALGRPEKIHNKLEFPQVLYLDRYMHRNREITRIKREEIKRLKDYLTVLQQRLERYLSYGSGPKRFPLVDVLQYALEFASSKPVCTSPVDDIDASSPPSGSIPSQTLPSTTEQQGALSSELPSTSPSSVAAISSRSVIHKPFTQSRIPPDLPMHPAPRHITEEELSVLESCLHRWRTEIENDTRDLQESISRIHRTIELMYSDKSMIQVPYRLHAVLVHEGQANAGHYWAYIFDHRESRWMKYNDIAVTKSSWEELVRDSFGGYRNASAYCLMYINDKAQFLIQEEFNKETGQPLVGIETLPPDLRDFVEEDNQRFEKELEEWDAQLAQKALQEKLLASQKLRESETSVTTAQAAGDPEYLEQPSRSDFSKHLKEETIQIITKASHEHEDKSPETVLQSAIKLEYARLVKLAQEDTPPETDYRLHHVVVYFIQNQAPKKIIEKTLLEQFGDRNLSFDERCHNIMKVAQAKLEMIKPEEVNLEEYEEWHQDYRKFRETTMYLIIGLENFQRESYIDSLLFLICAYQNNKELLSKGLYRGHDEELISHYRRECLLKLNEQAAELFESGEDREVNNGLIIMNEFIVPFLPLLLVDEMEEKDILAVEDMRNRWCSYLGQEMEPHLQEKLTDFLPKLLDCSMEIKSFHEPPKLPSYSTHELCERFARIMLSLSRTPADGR
# How it was run: as §1
# USP28 = target: T3, USP28 (UniProt Q96RU2)
# T3 sequence (whole entry): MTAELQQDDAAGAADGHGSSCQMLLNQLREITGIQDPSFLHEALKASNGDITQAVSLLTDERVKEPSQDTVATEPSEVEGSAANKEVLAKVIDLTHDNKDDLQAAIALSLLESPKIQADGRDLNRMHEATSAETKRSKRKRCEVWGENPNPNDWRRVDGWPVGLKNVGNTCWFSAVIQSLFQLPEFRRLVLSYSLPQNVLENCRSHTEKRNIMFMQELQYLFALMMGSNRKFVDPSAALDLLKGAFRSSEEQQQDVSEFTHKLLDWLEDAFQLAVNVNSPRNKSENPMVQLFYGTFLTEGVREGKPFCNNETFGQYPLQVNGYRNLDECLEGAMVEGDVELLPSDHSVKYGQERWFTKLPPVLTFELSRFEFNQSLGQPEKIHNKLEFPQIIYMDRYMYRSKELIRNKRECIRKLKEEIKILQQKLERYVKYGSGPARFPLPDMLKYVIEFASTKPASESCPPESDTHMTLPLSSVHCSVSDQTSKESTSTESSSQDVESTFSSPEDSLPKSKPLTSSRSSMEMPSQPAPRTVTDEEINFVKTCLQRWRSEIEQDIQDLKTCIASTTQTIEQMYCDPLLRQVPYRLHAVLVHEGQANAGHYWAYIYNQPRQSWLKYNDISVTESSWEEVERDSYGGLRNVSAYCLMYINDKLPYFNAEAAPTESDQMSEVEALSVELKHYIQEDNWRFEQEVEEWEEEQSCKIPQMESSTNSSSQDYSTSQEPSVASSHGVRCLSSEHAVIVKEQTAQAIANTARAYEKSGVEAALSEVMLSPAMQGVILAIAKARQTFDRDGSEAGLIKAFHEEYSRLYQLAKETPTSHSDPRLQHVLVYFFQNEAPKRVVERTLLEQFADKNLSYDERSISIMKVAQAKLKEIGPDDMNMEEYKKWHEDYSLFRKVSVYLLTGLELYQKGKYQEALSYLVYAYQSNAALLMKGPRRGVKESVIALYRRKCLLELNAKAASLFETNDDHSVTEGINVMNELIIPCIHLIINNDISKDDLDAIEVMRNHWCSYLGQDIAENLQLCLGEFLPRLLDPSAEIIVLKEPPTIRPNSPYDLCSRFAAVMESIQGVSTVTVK
# How it was run: as §1
compound,measurement,setting,value
Cc1ccc(C)c(NC(=O)CCl)c1,log2 ratio of Biotin-Ahx-Ub-VS probe labelling,USP19,-0.203
same,log2 ratio of Biotin-Ahx-Ub-VS probe labelling,USP24,-0.729
same,log2 ratio of Biotin-Ahx-Ub-VS probe labelling,USP25,-1.41 (active)
same,log2 ratio of Biotin-Ahx-Ub-VS probe labelling,USP28,-1.56 (active)
